Eight compounds from PubChem BioAssay (EPA / NIEHS) can be followed below.

Each structure is given as a SMILES string. Inconclusive results are not listed. The source made the active and inactive calls. Rule for the calls, unless noted: active = hit-call score of the fitted dose curve at least 0.9, where 1 is the maximum; inactive = score below 0.9.

The nature of assay [1]: ACEA_ER_80hr: ACEA Biosciences xCELLigence Real-Time Cell Analysis on Estrogen Receptor Agonism for Proliferation (AID 2282667; active = hit-call score of the fitted dose curve at least 0.9, where 1 is the maximum). Particulars: T47D proliferation, impedance (xCELLigence), 80 h. Put shortly: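 Estrogen-driven proliferation is captured as electrode impedance in T47D cells 80 h after compound addition. Test articles ran at 8 concentrations, 1:4 dilutions from 100 uM final, in two replicate plates.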

Assay [2] in a line: APR_HepG2_CellCycleArrest_24hr: Apredica 24-hour HepG2 Assay for Cell Cycle Arrest (AID 2282905).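 Note: cell cycle arrest scored as ratio of 2N to 4N nuclear DNA content.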 Particulars: imaging, actives raise or lower the signal. Put shortly: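 After 24 h exposure at 0.39–200 uM in 0.5% DMSO, fixed cells received Hoechst 33342 staining. Imaging quantified per-nucleus DNA content; gain or loss fitted against DMSO controls.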
Assay [3] in a line: APR_HepG2_NuclearSize_24hr: Apredica 24-hour HepG2 Assay for Nuclear Size (AID 2282907). Particulars: high-content imaging, actives raise or lower the signal. Put shortly:
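Nuclear size from Hoechst 33342-stained, formaldehyde-fixed HepG2 nuclei imaged by high-content microscopy, after 24 h dosing at ten concentrations from 0.39 to 200 uM in 0.5% DMSO; gain or loss relative to DMSO baseline.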

Assay [4] in a line: APR_HepG2_CellLoss_24hr: Apredica 24-hour HepG2 Assay for Cell Loss (AID 2282908).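 For AC50: fit in both directions so a hit may be cell loss or gain.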 Particulars: high-content imaging. Put shortly: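 Nuclei stained with Hoechst 33342 after formaldehyde fixation (3.7%) were imaged at 20x to count cells. Exposure lasted 24 hr, at ten concentrations from 0.39 to 200 uM in duplicate, with 0.5% v/v DMSO. Fit bidirectional, relative to DMSO.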
A short description of assay [5]: APR_HepG2_MicrotubuleCSK_24hr: Apredica 24-hour HepG2 Assay for Microtubule CSK Stabilty (AID 2282909). Particulars: HepG2 microtubule cytoskeleton imaging, actives raise or lower the signal. Put shortly: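 Fixed HepG2 cells were stained for alpha-tubulin and imaged after 24 hr exposure to ten concentrations spanning 0.39–200 uM in 0.5% DMSO. Signal change was fitted in both directions relative to DMSO; taxol was the positive control.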

The nature of assay [6]: APR_HepG2_MitoticArrest_24hr: Apredica 24-hour HepG2 Assay for Mitotic Arrest (AID 2282910). Particulars: high-content imaging, actives raise or lower the signal. The gist of the method:
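HepG2, 24 hr dosing, 0.39–200 uM, 0.5% DMSO final. Formaldehyde-fixed, Triton-permeabilised, anti-phospho-histone H3 plus Hoechst. ArrayScan imaging at 20x; bidirectional fit vs DMSO baseline.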

Assay [7] can be described thus: APR_HepG2_MitoMembPot_24hr: Apredica 24-hour HepG2 Assay for Mitochondrial Membrane Potential (AID 2282911). Particulars: imaging, actives raise or lower the signal. Put shortly: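 Mitochondrial dye uptake (MitoTracker Red CMXRos, 250 nM, 30 min pre-fixation) in HepG2 after 24 hr compound exposure, 0.39–200 uM; ArrayScan images at 20x, activity fitted in both directions relative to DMSO.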

Assay [8] can be described thus: APR_HepG2_MitoMass_24hr: Apredica 24-hour HepG2 Assay for Mitochondrial Mass (AID 2282912). Particulars: high-content imaging, actives raise or lower the signal. The gist of the method:
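Endpoint is MitoTracker Red CMXRos (250 nM, 30 min, pre-fixation) intensity from 20x high-content imaging, nuclei located by Hoechst. Human HepG2 cells received ten concentrations from 0.39 to 200 uM in 0.5% DMSO for 24 hr, duplicate wells. Bidirectional fit relative to DMSO.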

Assay [9] in a line: APR_HepG2_CellCycleArrest_72hr: Apredica 72-hour HepG2 Assay for Cell Cycle Arrest (AID 2282914). The following applies: high-content imaging, actives raise or lower the signal. Put shortly:
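Using multiplexed high-content imaging, HepG2 nuclei stained with Hoechst 33342 (2 ug/mL) were analysed for DNA content after fixation and permeabilization. Treatment lasted 72 hr across 0.39–200 uM in duplicate with final DMSO 0.5% v/v; DMSO served as negative control.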

A short description of assay [10]: APR_HepG2_CellLoss_72hr: Apredica 72-hour HepG2 Assay for Cell Loss (AID 2282915). Particulars: high-content imaging. The gist of the method:
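HepG2 cells exposed 72 h to compound at 0.39–200 uM (10 concentrations, duplicate) in 0.5% DMSO. Fixed with 3.7% formaldehyde and Hoechst 33342-stained. Imaged at 20x; nuclear count gives cell number, fitted bidirectionally versus DMSO.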

A short description of assay [11]: APR_HepG2_P-H2AX_72hr: Apredica 72-hour HepG2 Assay for H2AX Phosphorylation (AID 2282916).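 Note: phospho-histone H2A.x immunostain intensity per cell marking DNA damage.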 Particulars: imaging, actives raise or lower the signal. Put shortly: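 Phospho-histone H2A.x immunofluorescence, multiplexed with Hoechst and c-Jun, quantified by high-content imaging. Compounds applied to HepG2 for 72 h across ten concentrations (0.39–200 uM, 0.5% DMSO), in duplicate; DMSO baseline.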

Assay [12] can be described thus: APR_HepG2_MitoMembPot_72hr: Apredica 72-hour HepG2 Assay for Mitochondrial Membrane Potential (AID 2282917). Particulars: imaging, actives raise or lower the signal. The gist of the method: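 HepG2 cells dosed 72 hr with compound at 0.39–200 uM in duplicate, 0.5% v/v DMSO final. Mitochondria stained with 250 nM MitoTracker Red CMXRos for 30 min before formaldehyde fixation, imaged by high-content fluorescence; bidirectional fit versus DMSO.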

Assay [13] can be described thus: APR_HepG2_MitoticArrest_72hr: Apredica 72-hour HepG2 Assay for Mitotic Arrest (AID 2282918). Particulars: high-content imaging, actives raise or lower the signal. The gist of the method: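 Using high-content imaging of fixed HepG2 cells, phospho-histone H3 signal was measured following a 72 hr incubation with ten-point compound dilutions up to 200 uM. DMSO served as the negative control and baseline for bidirectional curve fitting.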

The nature of assay [14]: APR_HepG2_MicrotubuleCSK_72hr: Apredica 72-hour HepG2 Assay for Microtubule CSK Stabilty (AID 2282919). The following applies: HepG2 microtubule cytoskeleton, high-content imaging, actives raise or lower the signal. Put shortly:
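HepG2, 72 hr cmpd exposure, 0.39–200 uM (10 pts, duplicate), 0.5% DMSO. 3.7% formaldehyde fix, 0.5% Triton perm, anti-alpha-tubulin/Cy5 plus Hoechst. HCS fluorescence intensity; bidirectional fit vs DMSO baseline; taxol as positive control.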

A short description of assay [15]: APR_HepG2_P-H2AX_24hr: Apredica 24-hour HepG2 Assay for H2AX Phosphorylation (AID 2282920). Particulars: high-content imaging, actives raise or lower the signal. The gist of the method: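 Human HepG2 liver cells, treated 24 hr with test chemicals (0.39–200 uM, final DMSO 0.5% v/v), are fixed and co-stained for phospho-H2A.x and c-Jun with Hoechst. Imaged intensity is fitted in both directions against DMSO controls.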

The nature of assay [16]: APR_HepG2_StressKinase_72hr: Apredica 72-hour HepG2 Assay for Stress Kinase (AID 2282921). Particulars: HepG2 stress kinase (phospho-c-Jun) imaging, actives raise or lower the signal. Put shortly: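 Stress kinase signal is phospho-c-Jun immunofluorescence (1:500 primary, Cy3 secondary) in fixed, permeabilized human HepG2 cells imaged at 20x. Exposure lasted 72 hr over ten concentrations from 0.39 to 200 uM, 0.5% DMSO, in duplicate. Bidirectional fit versus DMSO.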

Assay [17] can be described thus: APR_HepG2_StressKinase_24hr: Apredica 24-hour HepG2 Assay for Stress Kinase (AID 2282922). The following applies: HepG2 stress kinase (phospho-c-Jun) imaging, actives raise or lower the signal. Put shortly:
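Read-out: phospho-c-Jun immunofluorescence (Cy3 secondary) quantified by high-content imaging at 20x, nuclei defined by Hoechst 33342. Human HepG2 liver cells dosed 24 hr, 0.39–200 uM, DMSO 0.5% v/v; gain or loss of signal fitted relative to DMSO.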

Assay [18] is described as follows: APR_HepG2_MitoMass_72hr: Apredica 72-hour HepG2 Assay for Mitochondrial Mass (AID 2282924).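 Note: MitoTracker Red CMXRos stain intensity per cell imaged as mitochondrial mass.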 The following applies: high-content imaging, actives raise or lower the signal. The gist of the method: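 Read-out: MitoTracker Red fluorescence intensity from automated imaging (20x, six fields per well) in human HepG2 liver cells. Dosing ran 72 hr, 0.39–200 uM, 0.5% DMSO; bidirectional curve fitting versus DMSO baseline.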

The nature of assay [19]: APR_HepG2_NuclearSize_72hr: Apredica 72-hour HepG2 Assay for Nuclear Size (AID 2282925). The following applies: high-content imaging, actives raise or lower the signal. Put shortly: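 Read-out: nuclear diameter from Hoechst 33342 images (ArrayScan, 20x, six fields/well), via cell-cycle image analysis. HepG2 were dosed 0.39–200 uM for 72 hr in 0.5% DMSO. Bidirectional fit relative to DMSO.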

For `O=c1[nH]cnc2c1ncn2[C@H]1CC[C@@H](CO)O1`, the compound was classed as inactive in assay [1], in assay [2], in assay [3], in [4], in assay [5] and in [6]. Also, the call in assay [8], in assay [9], in assay [10], in [11], in [12] and in [13] was inactive. Further, the outcome in assay [14], in assay [15], in assay [16], in [17], in assay [18] and in assay [19] was inactive. Also, in [7], the AC50 was 0.039 µM (active).

On to `C=CCc1cc(S(=O)(=O)c2ccc(O)c(CC=C)c2)ccc1O`, for which the outcome in assay [1], in assay [3], in assay [5], in assay [7], in [12] and in [14] was inactive. Moreover, the compound was classed as inactive in [16] and in assay [17]. Moreover, the AC50 in [2] was 32 µM (active); in assay [4], 97.8 µM (active); in assay [6], 51.5 µM (active); in [8], 52.7 µM (active); in assay [9] it was 33.7 µM (active); in assay [10], 73.2 µM (active). Besides, the AC50 in assay [11] was 53.2 µM (active); in assay [13] it was 71.3 µM (active); in assay [15] it was 77.5 µM (active); in [18] it was 58.5 µM (active); in assay [19] it was 79.1 µM (active).

For `FC(F)C(F)(F)COCC1CO1` (stereo unspecified), the outcome in [1] was inactive.

On to `O=S(=O)(O)CCC(F)(F)C(F)(F)C(F)(F)C(F)(F)C(F)(F)C(F)(F)F`, for which, in assay [1], the outcome was inactive.

For the compound `OCC(CO)(CO)CO`, the compound was called inactive in [1], in assay [2], in assay [3], in assay [4], in [5] and in assay [6]. The outcome in [7], in [8], in [10], in assay [11], in assay [12] and in assay [13] was inactive. The compound was called inactive in [14], in assay [15], in assay [16], in assay [17], in [18] and in assay [19].

With `O=C(N[C@H](CO)[C@H](O)c1ccc([N+](=O)[O-])cc1)C(Cl)Cl`, in assay [1], the outcome was inactive.

For the compound `NCC(F)(F)C(F)(F)C(F)(F)C(F)(F)F`, the result in assay [1] was inactive.

For the compound `Cc1cccc(O)c1C`, in assay [1], the outcome was inactive.
